The values that follow come from PubChem BioAssay (NCI).

Molecules are shown by their SMILES. This is part of a sample that, as a whole, favours compounds with a hit. Of some 83,000 tested, about 20% had one in any assay.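 Single-concentration screen, 48 h exposure, 96-well plates. Endpoint: percent growth. Below 10 = active.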 Activity calls are given as the source filed them.

This experiment concerns MDA-MB-468 breast. Briefly: NCI-60 one-dose screen, 48 h (100 = growth as untreated, 0 = no growth, -100 = all killed). Conditions: 10 µM unless noted.
Turning to `COc1ccc2nc(-c3cc(-c4cc(OC)c(OC)c(OC)c4)n[nH]3)[nH]c2c1`, the growth is -8.59% (active).
The value for `CO/N=C(/C(=O)NC1C(=O)N2C(C(=O)O)=C(COC(N)=O)CSC12)c1ccco1` (stereo not given) was 109% (inactive).
For `NC[C@@H]1CCN(c2cc3c(cc2F)c(=O)n(N)c(=O)n3Cc2ccc(-c3ccccc3)cc2)C1`, the growth was 72.6% (inactive).
On to `Cc1cc(C)c([O-])c(CN(C)CCN(C)Cc2cc(C)cc(C)c2[O-])c1.O=C([O-])c1cccc(C(=O)[O-])n1.[Ti+4]`, for which the growth is -8.96% (active).
Take `CCN(CC)Cc1cc(Nc2ccnc3cc(Cl)ccc23)cc(-c2ccc(Cl)cc2)c1O`: the growth was 5.28% (active).
The figure for `CC(=O)OC[C@]12CCC(C)(C)C[C@H]1[C@@]1(O)[C@H](O)C[C@@H]3[C@@]4(C)CCCNC(C)(C)[C@@H]4CC[C@@]3(C)[C@]1(C)CC2` is 115% (inactive); for `OC(COc1ccccc1Cl)CN1CCN(c2cccc(Cl)c2)CC1` (stereo not given) it is 103% (inactive); for `CS(=O)c1nccc(-c2c(-c3ccc(F)c(OCCc4ccc(F)cc4)c3)nc3sccn23)n1` (stereo not given) it is -64.3% (active).
As for `COc1cc(O)c2c(c1)/C=C/C[C@H](O)[C@H](O)C(=O)/C=C\C[C@H](C)OC2=O`, the growth is -24.3% (active).
The value for `C=C1C(=O)O[C@H]2[C@H]1CC/C(COC(=O)c1ccc(C(=O)O)s1)=C\CC[C@@]1(C)O[C@@H]21` was -46.7% (active); that for `O=C(OCC1CCCO1)c1ccc([N+](=O)[O-])cc1` (stereo not given) was 88.9% (inactive); that for `CC1(C)CC[C@]2(C(=O)O)CC[C@]3(C)C(=CC[C@@H]4[C@@]5(C)CC[C@H](NOCCCN)C(C)(C)[C@@H]5CC[C@]43C)[C@@H]2C1` was -45.6% (active).
The figure for `COc1cc(Cl)c(C)cc1NC(=O)c1cc2ccccc2cc1O` is -8.5% (active); for `CC(C)(C)n1cc(-c2ccnc(NCCCNS(=O)(=O)c3ccc(F)cc3)c2)c(-c2cccc(O)c2)n1` it is 24.3% (inactive).
The figure for `CN(C)Cc1cc(C(C)(C)CC(C)(C)C)ccc1O` is 100% (inactive); for `COc1ccc(S(=O)(=O)n2c3ccccc3n3ncc(-c4nnc(C)o4)c23)cc1` it is -19.5% (active); for `CC1CN(Cc2ccccc2)C(=O)NC1=O` (stereo not given) it is 111% (inactive).
For the compound `CN(C)CC(=O)c1ccc2cc(Br)c3ccccc3c2c1`, the growth is 72.1% (inactive).
Regarding `CC[C@]12C=CCN3CC[C@@]4(c5cc(NC(=O)COc6cc(O)c7c(=O)cc(-c8ccccc8)oc7c6)c(OC)cc5N(C)[C@H]4[C@@](O)(C(=O)OC)[C@@H]1OC(C)=O)[C@@H]32`, the growth was -74.6% (active).
The figure for `COc1ccc2nc(NC(=O)CN3CCn4c(nnc4C(F)(F)F)C3)sc2c1` is 84.5% (inactive); for `Cc1nc2sc(C(=O)Nc3ccccc3)c(N)c2cc1C(=O)c1ccc(C(F)(F)F)cc1` it is 107% (inactive); for `Cc1cc(CC(C)CC(C)(C)C)n(O)c(=O)c1` (stereo not given) (tested in a mixture with another compound) it is -7.41% (active).
The value for `C=C(CBr)[C@@H]1CC[C@]2(COC(C)=O)CC[C@]3(C)[C@H](CC[C@@H]4[C@@]5(C)CCCNC(C)(C)[C@@H]5CC[C@]43C)[C@@H]12` was 25.1% (inactive); that for `CC(CSc1n[nH]c(=S)s1)c1ccccc1` (stereo not given) was 114% (inactive).
The figure for `CCOC(=O)/C(C#N)=C1/NNC(=Nc2cccnc2)S1` is 95.3% (inactive); for `O=C1c2c[n+](Cc3ccccc3)ccc2-c2nc3ccccc3c3ccnc1c23` it is -59.2% (active).
On to `O=C1C(Cl)=C(Nc2ccccc2)C(=O)c2ccccc21`, for which the growth is -77.8% (active).
Turning to `Oc1ccc(-c2nc3ccccc3s2)cc1CN(Cc1ccccn1)Cc1ccccn1`, the growth is 13.6% (inactive).
For `CC#Cc1nc(Nc2cc(C)[nH]n2)c2ccccc2n1`, the growth is 1.44% [100 µM] (active).
The value for `O=C(/C=C/c1cccc(O)c1)c1ccccc1O` was 85% (inactive); that for `N#C/C(=C/C=C/c1cccc(Cl)c1)S(=O)c1ccccc1` (stereo not given) was -46% (active).
`c1ccc(CCNc2c3ccccc3nc3ccccc23)cc1`: the growth was -11.4% (active).
The figure for `CC/C=C\C/C=C\C[C@H](O)C/C=C1/C(=O)C=C[C@@H]1C/C=C\CCCC(=O)O` is 23.5% (inactive); for `O=C1NN(C(=O)c2ccccc2)C(c2ccc(Cl)c(Cl)c2)=C/C1=C\c1ccccc1[N+](=O)[O-]` it is 53.9% [6.75 µM] (inactive); for `Cc1[nH]c(C2CC(c3ccc(C(F)(F)F)c(F)c3)=NN2C)c(C)c1C(=O)NCC(F)(F)F` (stereo not given) it is 81.6% (inactive).
Take `CSc1cc(SC)ncn1`: the growth was 108% (inactive).
The value for `FC(F)(F)c1ccc(-c2cnc(Cl)nc2N2CCC3(CC2)OCCO3)cc1` was 103% (inactive); that for `Nc1ncc(-c2ccc3ncnc(Nc4cccc(Cl)c4F)c3c2)cn1` was -5.52% (active); that for `C=CCOC(=O)C1=C(C)N(CC)C(=O)NC1c1c(Cl)n(C)c2ccccc12` (stereo not given) was 107% (inactive).
The value for `COc1cc(-c2nc(-c3nnc(-c4ccccc4Cl)o3)c3ccccn23)cc(OC)c1OC` was 88.5% (inactive).
